Assay outcomes: PubChem BioAssay, National Center for Advancing Translational Sciences (NCATS)
Shown are actives, neighbours in structure and some others; about 11% of the full set was active somewhere.
PNC assembly inh – perinucleolar compartment assembly inhibition; PC3M PTB-GFP, PNC prevalence imaging, 16 h; stronger effect = lower value; activity change (PNC), negative = inhibition, % at 10 µM; 3.1% of 140,000 active;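 active means readout at or below -70, meaning at least 70% loss of cells showing the perinucleolar compartment, a nuclear body marking cancer cells; inconclusive means readout between -30 and a set limit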
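Read-out is percentage of cells bearing a perinucleolar compartment, from automated 20x imaging of fixed, Hoechst-stained PC3M PTB-GFP cells. Cells were seeded 4 h, then exposed 16 h to compound (23 nl of library stock) in duplicate plates.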
ALDH1A1 inh – blocks purified human ALDH1A1 activity; P00352; Purified ALDH1A1, NADH fluorescence, propionaldehyde substrate; Potency, µM (top dose mostly 75.3 µM), hits mostly inhibitors; 7.3% of 220,000 active; AID 1030
JMJD2E inh – JMJD2E (human) inhibition. 1.6% of 230,000 active. AID 2147. B2RXH2. Potency, µM (doses to about 57.1 µM), usual class: inhibitors. JMJD2E catalytic domain, FDH-coupled NADH fluorescence (FDH is formaldehyde dehydrogenase); further: nearly all actives have a fitted effect of over 50% in size
Target sequence (B2RXH2 1-337 limits assumed): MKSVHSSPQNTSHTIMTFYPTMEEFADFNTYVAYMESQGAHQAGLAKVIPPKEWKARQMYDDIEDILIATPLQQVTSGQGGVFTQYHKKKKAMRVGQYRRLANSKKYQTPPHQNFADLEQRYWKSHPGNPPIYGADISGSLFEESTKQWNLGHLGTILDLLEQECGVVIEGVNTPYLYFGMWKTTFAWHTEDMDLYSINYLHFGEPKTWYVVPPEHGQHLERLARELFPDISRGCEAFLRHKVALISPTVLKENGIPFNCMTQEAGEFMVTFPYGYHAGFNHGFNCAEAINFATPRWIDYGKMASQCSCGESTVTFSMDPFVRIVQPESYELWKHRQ
HPGD block – inhibitors of human 15-hydroxyprostaglandin dehydrogenase (HPGD) | 4.3% of 150,000 active | Potency, µM, usual class: inhibitors | purified HPGD, NADH fluorescence kinetic, PGE2 substrate | P15428
Target sequence (P15428 whole entry, looked up): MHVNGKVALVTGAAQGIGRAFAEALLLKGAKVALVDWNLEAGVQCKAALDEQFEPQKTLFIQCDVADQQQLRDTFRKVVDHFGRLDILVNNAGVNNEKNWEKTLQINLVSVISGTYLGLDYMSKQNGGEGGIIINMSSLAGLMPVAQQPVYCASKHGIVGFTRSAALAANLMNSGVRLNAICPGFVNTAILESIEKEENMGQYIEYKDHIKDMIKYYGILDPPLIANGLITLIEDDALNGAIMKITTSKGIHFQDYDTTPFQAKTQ
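NADH formation kinetics: reaction with 30 uM PGE2 and 1 mM NAD+ (final), 20 nM enzyme, Tris-HCl pH 8 with Tween 20, after 15 min compound preincubation at room temperature. Fluorescence change, last versus first of five reads.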
Numbers stand for hits; i = inactive; ? = inconclusive; nt = no result shown; [ ] = dose if it differs, or a comment. Unless noted, the call rests on the fitted dose curve; in most records, active means well fitted inhibition curve with a large enough effect (not every such curve was filed as active); inconclusive means small, poorly fitted or top-dose-only effect, or another doubt; inactive means no such curve, though single readings can be large or run the other way.

SMILES	PNC assembly inh	ALDH1A1 inh	JMJD2E inh	HPGD block
CCc1nnc(NC(=O)c2ccc(OC)cc2OC)s1	?	7.9µM	i	i
CC(C)CNC(=O)c1ccccc1NC(=O)CN(c1ccccc1)S(=O)(=O)N(C)C	nt	i	?	nt
O=C(NNC(=O)c1sc2cccc(Cl)c2c1Cl)NC1CCCCC1	i	3.5µM	i	i
O=C(NN1C(=O)/C(=C/C=C/c2ccco2)SC1=S)c1ccccc1O	nt	nt	13µM	nt
CC(NS(=O)(=O)c1ccc(CCC(=O)NCC2CCCO2)cc1)c1ccccc1 (stereo unspecified)	i	i	i	i
Cc1c(/C=N/Nc2ccc(F)cc2)c(O)n(C)c(=O)c1C#N	nt	3.55µM	?	nt
CCCCCCCCCCCC(=O)N/N=C/c1ccco1	i	i	i	i
Cc1cc2nc3c(=O)[nH]c(=O)nc-3n(CC(O)C(O)C(O)CO)c2cc1C (stereo unspecified)	nt	?	?	i
Cc1noc(C)c1CSc1nc2ccccc2c(=O)n1-c1ccc(F)cc1F	?	8.9µM	i	i
Cc1ccc(C(=O)OCC(=O)Nc2sc3c(c2C#N)CCC3)cc1	i	25µM	i	i
COc1ccccc1Oc1nc2c(c(=O)n(Cc3ccccc3F)c(=O)n2C)n1C	i	8.9µM	i	14µM
O=S(=O)(O)c1ccc2c(N=Nc3cccc4ccccc34)c(O)c(S(=O)(=O)O)cc2c1	nt	?	nt	i
Cc1ccccc1-c1ccc2ncnc(N(C)Cc3ccco3)c2c1	nt	i	nt	nt
Cc1ccccc1N1C(=O)CC(N(O)c2ccccc2)C1=O (stereo unspecified)	i	?	i	i
COc1ccc([N+](=O)[O-])cc1NC(=O)c1ccco1	nt	i	i	nt
C[C@H](Oc1ccc(Oc2cnc3ccc(Cl)cc3n2)cc1)C(=O)O	nt	i[13.5 µM]	nt	i
O=C(O)c1ccc(N2CC3CC(C2)c2cccc(=O)n2C3)c(NS(=O)(=O)c2cccc(C(F)(F)F)c2)c1 (stereo unspecified)	nt	i	i	nt
Cc1cc(C)nc(NC(=O)CSc2nnnn2-c2ccccc2)n1	i	7.1µM	i	i
Cc1cccc(C)c1-n1c(C)cc(/C=N/NC(=O)c2ccncc2)c1C	?	28µM	i	i
O=C1NC2(CCCCCC2)Oc2ccccc21	nt	i	i	nt
CCOc1ccc(Cc2noc3c2C(=O)CCC3)cc1OCC	nt	i	i	nt
CCC(C)OC(=O)C1=C(C)O[C@]23OC(N)=C(C#N)[C@]12C(=O)c1ccccc13 (stereo partly specified)	-100	?	i	i
CCCCNS(=O)(=O)c1ccc2nc(-c3cccs3)cc(C(=O)NCC(OC)OC)c2c1	i	?	?	?
O=C(CS(=O)(=O)c1ccccc1)Nc1ccc(N2CCOCC2)cc1	nt	i	i	nt
O=S(=O)(c1ccccc1)C(/C=N\O)/C=C/c1ccccc1 (stereo unspecified)	nt	11.2µM	i	nt
SMILES	PNC assembly inh	ALDH1A1 inh	JMJD2E inh	HPGD block
CC1CCN(C(=O)CSc2nnc(-c3cccnc3)n2C2CCCCC2)CC1	i	?	i	22µM
CCc1ccc2[nH]c(=O)c(CN(Cc3nnnn3C3CCCC3)C3CCCCC3)cc2c1	i	14µM	?	i
CCOc1ccc(C(=O)CN2CCN(S(=O)(=O)c3ccc(OC)cc3)CC2)cc1	i	20µM	i	i
Cc1sc2nc(COC(=O)c3ccc(N4CCCC(C)C4)c([N+](=O)[O-])c3)[nH]c(=O)c2c1C (stereo unspecified)	i	i	i	?
N#C/C(C(=O)NCCc1ccccc1)=C1/N=C(NC(=O)c2cccs2)c2ccccc21	i	i	i	i
O=C(NCCSc1c[nH]c2ccccc12)c1ccc(Br)o1	-119	i	i	7.1µM
CCOC(=O)CCN1C(=O)[C@H]2[C@H]3[C@H](O)[C@H](O)C/C(=N/OCC(C)C)[C@@H]3CC[C@@H]2C1=O	nt	i[13.5 µM]	nt	nt
COCCNC(=O)CCSCc1ccccc1F	i	i	i	25µM
O=c1c2sccc2nc(SCc2ccc([N+](=O)[O-])cc2)n1Cc1ccccn1	-84	i	i	i
C#CCNc1nc(CC)nc2c1nnn2Cc1ccccc1F	i	7.9µM	i	nt
Nc1nc(CN2CCN(c3ccccc3)CC2)nc(N2CCCc3ccccc32)n1	i	?	i	i
Cc1ccccc1C(=O)NC1CCN(CC(=O)Nc2ccc3c(c2)OCCO3)CC1	nt	i	i	nt
O=C(CSc1nnc2c(n1)[nH]c1ccccc12)Nc1cccc(S(=O)(=O)N2CCOCC2)c1	nt	nt	i	nt
c1ccc(Cc2nnc3sc(-c4cccs4)nn23)cc1	i	2.8µM	i	8.9µM
COc1ccc(/C=N/NC(=O)CNc2ccc(Br)cc2)c(C(=O)O)c1OC	nt	i	i	nt
O=S(=O)(NCc1ccc(Cl)cc1)c1cccc2cccnc12	nt	nt	i	nt
COc1ccc(N=C2C(=Nc3ccc(OC)cc3)N(c3ccccc3)C(=S)N2C(=O)c2ccc(Cl)cc2)cc1	-100	?	i	i
Cc1cccc(N2CC(C(=O)OCC(=O)c3ccc(OC(=O)c4cccs4)cc3)CC2=O)c1C (stereo unspecified)	-83.1	i	i	i
Cn1c(=O)c2c(nc(NCc3ccc4c(c3)OCO4)n2Cc2ccccc2)n(C)c1=O	i	?	i	i
O=C(CCN1C(=O)c2ccccc2C1=O)NC(=S)Nc1ccccc1Cl	i	22.4µM	i	i
COc1ccc(-c2nnc3ccc(SC(C(C)=O)C(C)=O)nn23)cc1OC	i	i	?	14µM
CCCc1cc(=O)[nH]c(SCC(=O)Nc2ccc(Br)cc2Br)n1	nt	i	i	nt
CCn1c(CSCc2ccc(C)cc2)nnc1SCC(=O)N1CCN(c2ccccc2)CC1	i	?	i	i
N#CC1=C(N)N2C(=C(C#N)C13CCN(Cc1ccccc1)CC3)Nc1ccccc12	i	?	?	i
Oc1ccc(NCc2ccccc2OCc2ccccc2)cc1	i	5.6µM	11µM	14µM
SMILES	PNC assembly inh	ALDH1A1 inh	JMJD2E inh	HPGD block
Nn1c(-c2cccs2)nc2sc3c(c2c1=O)CCCC3	i	?	?	?
CCn1c(/C(C#N)=N/O)nc2ccccc21	?	20µM	i	35µM
CC(C)c1[nH]nc2c1C(c1cccnc1)C(C#N)=C(N)O2 (stereo unspecified)	i	8.91µM	i	i
CCC(=O)Nc1ccc2c(c1)C(=O)c1ccccc1C2=O	i	7.9µM	i	i
Cc1ccccc1C(=O)NC(=S)NCC1CCCO1 (stereo unspecified)	-105	i	i	i
O=C(Nc1nnc(SCC(=O)N2CCCCC2)s1)c1cccs1	i	?	i	14µM
O=C(O)c1ccc(N2C(=O)C3ON(c4ccccc4)C(c4ccccc4F)C3C2=O)cc1 (stereo unspecified)	i	?	i	i
COc1cc(OC)c(C(=O)COc2ncnc3ccccc23)c(OC)c1	?	16µM	i	i
Clc1ccc(OCc2nn3c(C4CCCCC4)nnc3s2)cc1	i	18µM	i	20µM
CCCCNC(=O)NC1CCCC1	i	i	i	i
CN(C)C(=O)/N=N/C(=O)N(C)C	nt	?	i	i
C=CCOc1ccc(C2c3c(oc4ccccc4c3=O)C(=O)N2CCCN2CCOCC2)cc1 (stereo unspecified)	i	18µM	?	i
COc1ccc(C(NC(C)=O)c2ccc3cccnc3c2O)c(OC)c1 (stereo unspecified)	i	i	22.4µM	i
Cc1cnc(CNc2ncncc2-c2ccc(N(C)C)cc2)cn1	nt	i	nt	nt
CN(C)c1ccc(/C=[N+](\[O-])C(C)(C)/C=N/O)cc1	i	22.4µM	i	i
